“And” between values parts separate entries of the source, which are not always exact repeats. Equal entries are not always repeated. Compounds without any hit were thinned out: in the full panel of roughly 79,000, 15% have a hit. The source made the active and inactive calls. Cut-off read from the data, not from the text of the source: active = growth inhibition above about 70%; inactive = the rest.
How the values were obtained:
[1] = NCI Yeast Anticancer Drug Screen. Data for the rad50 strain (AID 155);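 note: 0% = growth of vehicle-only cultures of the same strain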; conditions: S. cerevisiae rad50 strain growth inhibition, hits give high values; at 50.0 µM unless noted
Procedure, shortened: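 Vehicle-treated cultures provide the reference for the growth inhibition reported for compound-exposed, repair-deficient yeast.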

[2] = NCI Yeast Anticancer Drug Screen. Data for the mec2-1 strain (AID 157); conditions: S. cerevisiae mec2-1 strain, hits give high values; at 50.0 µM unless noted
Procedure, shortened: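 Vehicle-treated cultures served as reference for growth inhibition of compound-exposed mec2-1 yeast.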

[3] = NCI Yeast Anticancer Drug Screen. Data for the sgs1 mgt1 strain (AID 161);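 note: 0% = growth of cultures given vehicle only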; conditions: S. cerevisiae sgs1 mgt1 strain, hits give high values; at 50.0 µM unless noted
Procedure, shortened: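 Mutant yeast exposed to compound; growth scored against vehicle-only wells.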

[4] = NCI Yeast Anticancer Drug Screen. Data for the cln2 rad14 strain (AID 165);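 note: 0% = growth equal to vehicle treated cultures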; conditions: S. cerevisiae cln2 rad14 strain, hits give high values; at 50.0 µM unless noted
Procedure, shortened: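 Each compound was tested on cln2 rad14 yeast. Inhibition of growth was calculated against vehicle-exposed controls.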

[5] = NCI Yeast Anticancer Drug Screen. Data for the bub3 strain (AID 167); conditions: S. cerevisiae bub3 mutant strain, hits give high values; at 50.0 µM unless noted
Procedure, shortened: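 Mutant yeast screening strain plus compound; vehicle-treated cultures serve as the 0% inhibition reference.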

[6] = NCI Yeast Anticancer Drug Screen. Data for the mlh1 rad18 strain (AID 175); conditions: S. cerevisiae mlh1 rad18 strain growth inhibition, hits give high values; at 50.0 µM unless noted
Procedure, shortened: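 Vehicle-treated cultures served as the reference for growth inhibition in a yeast strain carrying DNA damage repair alterations exposed to each compound.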

Measured: growth inhibition

c1ccc2cnncc2c1
inactive: [1] 0.35% | [2] -0.55% | [3] -11.8% | [4] 4.35% | [5] 11.7% | [6] 0.25%

COc1cc2c(cc1OC)C(C(N)=O)NCC2 (stereo not given)
inactive: [1] 10.2% | [2] -35.8% | [3] 25.6% | [4] 12.2% | [5] -7% | [6] 17.6%

N#Cc1ccc(Nc2cnc3cc(N)ccc3n2)cc1
inactive: [1] 38.6% | [2] -10.2% | [3] 13.6% | [4] 18% | [5] 12.8% | [6] 34.6%

Cc1ccccc1Cc1nccc2c1[nH]c1ccccc12
inactive: [1] -3% and -0.7% | [2] -11.5% and -15.1% | [3] -9.05% | [4] -29.5% | [5] -8.45% | [6] -16.9% and 50.1%

CC(C)N(C(C)C)S(C)(=O)=O
inactive: [1] -0.3% | [2] -0.5% | [3] -3.9% | [4] -17.8% | [5] 10.3% | [6] 3.1%

CN(C)C(=O)Sc1cccc([N+](=O)[O-])c1
inactive: [1] 9.5% | [2] -14.9% | [3] -21.8% | [4] -38.3% | [5] 10.5% | [6] -25.6%

Cn1cnc([N+](=O)[O-])c1Sc1ncc[nH]1
inactive: [1] 1.3% | [2] 3.1% | [3] -3.05% | [4] 16.4% | [5] 9.7% | [6] 2.8%

CCN(CC)C(=O)C1CCN(CCOc2ccccc2)CC1
inactive: [1] -14.2% | [2] 13.2% | [3] 1.55% | [4] -10% | [5] -0.25% | [6] -26%

CCCCOC(=O)C1CN2C=CC=NC2=NC1(C(F)(F)F)C(F)(F)F (stereo not given)
inactive: [1] -16.1% | [2] 27% | [3] 6.6% | [4] 0.95% | [5] 3.35% | [6] -43.1%

CC(=O)N(C)c1ccc(NC(=O)C2CCCCC2C(=O)O)cc1 (stereo not given)
inactive: [1] 6.95% | [2] 8.6% | [3] 6.2% | [4] 3.65% | [5] 22.2% | [6] -14.2%

CC1(C)C2(Cl)C(Cl)=C(Cl)C13C(Cl)(c1ccc([N+](=O)[O-])cc1C1(Cl)C(Cl)(Cl)C4(Cl)C(Cl)=C(Cl)C13C4(C)C)C2(Cl)Cl (stereo not given)
inactive: [1] 0.55% | [2] -10.1% | [3] -27.9% | [4] -7.6% | [5] -2.5% | [6] 13%

CC[N+]1(CN2CCCCC2)CCCCC1
inactive: [1] 18.5% | [2] -2.8% | [3] 4% | [4] -7.4% | [5] -22.6% | [6] 37.6%

c1nc2c([nH]1)CCNC2c1ccc(C2NCCc3[nH]cnc32)cc1 (stereo not given)
inactive: [1] 1.65% | [2] -1.65% | [3] 1.3% | [4] -38.9% | [5] -14.1% | [6] -2.95%

CCCCOC/N=C(/N)NC#N
inactive: [1] 10.9% | [2] 2.15% | [3] -5.2% | [4] 28.6% | [5] -4.1% | [6] 17.7%

CC(CC(O)C(=O)O)CC(C)(C)C (stereo not given)
inactive: [1] -5.95% | [2] 8.7% | [3] -7.15% | [4] -7.3% | [5] 22.3% | [6] 2.6%

Cc1ccc(OS(=O)(=O)c2cccc(S(=O)(=O)Oc3ccc(C)cc3)c2)cc1
inactive: [1] 19.9% | [2] 3.35% | [3] 8.9% | [4] 7.7% | [5] 9.45% | [6] 6.15%

NC(=O)CCCCCCCCC(N)=O
inactive: [1] 10.7% | [2] 4.95% | [3] 9.65% | [4] -4.75% | [5] -1.4% | [6] 31.1%

CCOC(=O)C(c1ccc2c(c1)OCO2)C1(NC(=O)c2ccccc2)C(=O)C(C(=O)OC)C(=O)C1C(=O)OC (stereo not given)
inactive: [1] 16.5% | [2] 6.15% | [3] -6.7% | [4] 10% | [5] 1.4% | [6] 10.9%

CSCCC(NC(=O)OCc1ccccc1)C(=O)O (stereo not given)
inactive: [1] -31.4% | [2] -0.6% | [3] 5.05% | [4] -25.2% | [5] -4.5% | [6] -4.45%

CCC(CN)C(F)(F)C(F)(F)C(F)(F)F (stereo not given)
inactive: [1] 4.65% | [2] -12.2% | [3] -5.45% | [4] 2.7% | [5] 8.3% | [6] 6.05%

Oc1ccc(/C=C\c2cnccn2)cc1
inactive: [1] 27.6% | [2] 7.3% | [3] 0.45% | [4] 5.55% | [5] 30.8% | [6] 7.6%

C1CSCCSS[C@@H]2CCCCC2SC1 (stereo not given in full)
inactive: [1] -12.8% | [2] -25.1% | [3] -0.55% | [4] -11.9% | [5] -12.1% | [6] -17.1%

CCCC(=O)CC(=O)C(F)(F)F.CCCC(=O)CC(=O)C(F)(F)F.CCCC(=O)CC(=O)C(F)(F)F.[Er]
inactive: [1] 25% | [2] 10.8% | [3] 44.2% | [4] -0.15% | [5] -5.65% | [6] 50.1%

CCOC(=O)COc1cc2c(cc1C(CC)c1ccc(OC)cc1)OCO2 (stereo not given)
inactive: [1] -14.9% | [2] -17.6% | [3] -12.1% | [4] -20.1% | [5] 16.4% | [6] -9.5%

C[C@]12CCC(=O)C=C1CC[C@@H]1[C@@H]2C(=O)C[C@]2(C)/C(=C\C(=O)O)CC[C@@H]12
inactive: [1] -1% | [2] -19.1% | [3] 5.7% | [4] -48.1% | [5] -4.5% | [6] 2.55%

CCSc1nnc(Sc2c3ccccc3nc3ccccc23)s1
active: [6] 76%
inactive: [1] 26.9% | [2] 3.15% | [3] -13.1% | [4] 11.4% | [5] 16.8%

O=C(O)C(Nc1ccc(Cl)cc1)c1ccccc1 (stereo not given)
inactive: [1] 1.7% | [2] 3.25% | [3] 18.9% | [4] 6.5% | [5] 8.1% | [6] -22.6%

C=C1C(=O)OC2/C=C(\C)C(O)CCC(C)(O)CC(OC(=O)/C(C)=C/C)C12 (stereo not given)
inactive: [1] 2.35% | [2] -5.45% | [3] -3.1% | [4] 17.4% | [5] 3.7% | [6] -1.9%

CCCCCCCOC(=O)C1(O)CCCCC1
inactive: [1] 6.1% | [2] 1.25% | [3] 6.65% | [4] 32.5% | [5] 16.8% | [6] -16.6%

COc1ccc(/C=N\NC(=O)c2cnccn2)cc1
inactive: [1] 9.15% | [2] 10.8% | [3] 5.35% | [4] 1.4% | [5] 15.7% | [6] 11.1%

CSc1cccc(NC(=S)NC(=O)c2ccccc2)c1
inactive: [1] -0.25% | [2] -8.15% | [3] -0.65% | [4] -2.4% | [5] 2.55% | [6] -17.4%

C=C(C#N)CSc1c(Cl)c(Cl)c(Cl)c(Cl)c1Cl
inactive: [1] 34.5% | [2] 13% | [3] 9.2% | [4] 17.7% | [5] 16.8% | [6] 62.6%

Cc1cc2nc3c(C(OC4OC(CO)C(O)C(O)C4O)C(O)CO)nn(-c4ccc(F)cc4)c3nc2cc1C (stereo not given)
inactive: [1] 3.6% | [2] -6.85% | [3] -47.7% | [4] 25.6% | [5] 3.45% | [6] 1%

CCCCC(C(=O)O)N(C)C (stereo not given)
inactive: [1] -15.9% | [2] -11.3% | [3] -5.8% | [4] -0.5% | [5] 2.4% | [6] -20.4%

Nc1cccc(S(=O)(=O)NNc2cc(Cl)ccc2Cl)c1
active: [1] 98.7% | [2] 98.6% | [3] 98.8% | [4] 98.8% | [5] 98.3% | [6] 99%

CCCCCCCCCCCCSCCSCCCCCCCCCCCC
inactive: [1] 9.85% | [2] 15.4% | [3] 4.9% | [4] -26.8% | [5] -29.4% | [6] 1.3%

CCN(CC)CCNC(=O)c1ccc(I)cc1
inactive: [1] -43.4% | [2] -14.8% | [3] -0.9% | [4] -25.6% | [5] -4.35% | [6] -30.9%

O=c1nc2c(c(-c3ccc(F)cc3)[nH]1)COC/C2=C\c1ccc(F)cc1
inactive: [1] 18.2% | [2] 11.3% | [3] 34.5% | [4] 21.1% | [5] 28.6% | [6] 33.2%

Cc1ccc(S(=O)(=O)N(C)c2ccc3c(c2)C(=O)c2ccccc2-3)cc1
inactive: [1] 20.6% | [2] 14.2% | [3] 37% | [4] -44.5% | [5] 56% | [6] 26.4%

CCOC(=O)c1nc2ccccc2c(=O)[nH]1
inactive: [1] -1.85% | [2] -5% | [3] 1.5% | [4] -32.9% | [5] -8.6% | [6] -2.5%

— PubChem BioAssay (NCI)
